Hits are enriched below; roughly 1.6% of the tested compounds scored in any of these assays.
KCNQ2 pot: KCNQ2 (rat) channel potentiation; O88943; CHO-K1 KCNQ2, FluxOR thallium flux fluorescence; stronger effect = higher value; B-score at 10 µM; 310,000 tested, 0.54% active; AID 2239;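 active = fluorescence ratio B-score at least 3 SD of library B-scores, with initial fluorescence B-score within 3 of them, cut at about 5.3 in these data; same plate scores as AID 2156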;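 note: B-score of peak minus minimum over baseline fluorescence ratio after K+ and Tl+ stimulus; positive B-score means potentiation of KCNQ2 with more thallium influx and brighter signal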
Target sequence (O88943 whole entry, looked up): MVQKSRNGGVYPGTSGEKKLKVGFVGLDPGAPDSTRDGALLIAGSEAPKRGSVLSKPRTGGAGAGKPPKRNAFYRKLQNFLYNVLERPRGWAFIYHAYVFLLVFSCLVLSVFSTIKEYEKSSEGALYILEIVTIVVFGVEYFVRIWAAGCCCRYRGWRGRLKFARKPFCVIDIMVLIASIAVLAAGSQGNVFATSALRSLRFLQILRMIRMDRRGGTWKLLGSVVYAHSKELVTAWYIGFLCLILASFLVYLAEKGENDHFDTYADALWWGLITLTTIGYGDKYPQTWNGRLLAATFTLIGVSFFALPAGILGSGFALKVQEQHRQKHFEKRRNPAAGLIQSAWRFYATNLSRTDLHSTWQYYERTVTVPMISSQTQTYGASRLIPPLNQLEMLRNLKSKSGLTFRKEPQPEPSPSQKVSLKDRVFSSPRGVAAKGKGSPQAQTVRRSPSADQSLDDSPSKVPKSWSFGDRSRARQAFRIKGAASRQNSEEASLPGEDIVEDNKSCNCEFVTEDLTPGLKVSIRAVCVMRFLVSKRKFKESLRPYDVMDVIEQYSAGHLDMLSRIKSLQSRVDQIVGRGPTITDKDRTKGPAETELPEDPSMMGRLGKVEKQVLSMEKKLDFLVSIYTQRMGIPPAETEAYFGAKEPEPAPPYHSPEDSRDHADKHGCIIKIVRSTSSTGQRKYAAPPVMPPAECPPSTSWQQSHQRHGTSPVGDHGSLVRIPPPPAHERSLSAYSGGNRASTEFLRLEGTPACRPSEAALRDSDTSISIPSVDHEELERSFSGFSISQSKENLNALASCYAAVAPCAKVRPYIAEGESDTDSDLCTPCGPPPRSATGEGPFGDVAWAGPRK
KCNQ2 block: blocks the rat KCNQ2 potassium channel | O88943 | CHO-K1 KCNQ2, FluxOR thallium flux, 20 min; stronger effect = lower value | B-score at 10 µM | 310,000 tested, 1.1% active | AID 2156;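 active = fluorescence ratio B-score at most minus 3 library SDs, with starting brightness B-score within 2 library SDs, cut at about -5.5 in these data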
Numbers without * were called inactive.

For O=C1CN(c2nc(-c3cccnc3)nc3sc4c(c23)CCCC4)CCN1 the results were KCNQ2 pot -5.68 and KCNQ2 block -5.68*.
For C=CCN(c1cccc(C(F)(F)F)c1)S(=O)(=O)c1cccc(C(=O)OCC(=O)Nc2ccccc2)c1 the results were KCNQ2 pot 7.53* and KCNQ2 block inactive.
For COc1ccc(Br)cc1/C=C/C(=O)NC(=S)Nc1ccc(CN2CCOCC2)cc1 the results were KCNQ2 pot -6.33 and KCNQ2 block -6.33*.
O=C(CCC(=O)N1CCOc2ccccc21)NCc1cccnc1 was read as KCNQ2 block inactive.
Screening COCCNC(=O)/C(C#N)=C/c1cccs1 returned KCNQ2 block inactive.
For CCN(c1ccc(OC)cc1)S(=O)(=O)N1CCCC(C(=O)NCc2cccc(C)c2)C1 (stereo not drawn) the results were KCNQ2 pot -6.37 and KCNQ2 block -6.37*.
CCN(CC)c1ccc(NC(=O)CSc2ccsc2[N+](=O)[O-])c(C)c1 was read as KCNQ2 pot 5.47* and KCNQ2 block inactive.
`CCN1CCN(CC(O)COC(c2ccccc2)c2ccccc2C)CC1` (stereo not drawn) gave KCNQ2 pot 0.77 and KCNQ2 block inactive.
For CCc1cc2c(=O)[nH]c(N3CCCC3)nc2s1 the results were KCNQ2 block inactive.
COc1cccc(-c2nn(-c3ccc(C)cc3)cc2C(=O)N2CCc3cc(OC)c(OC)cc3C2)c1 was read as KCNQ2 pot -6.22 and KCNQ2 block -6.22*.
For C=CCOc1cccc(/C=N/NC(=O)CC(=O)NC2CCCCC2)c1 the results were KCNQ2 block inactive.
Screening Cc1cc(C(=O)CCC(=O)N2CCN(S(=O)(=O)c3cccs3)CC2)c(C)s1 returned KCNQ2 pot 4.92 and KCNQ2 block inactive.
CCOc1ccc(NC(=S)N2CCC(C(O)(c3ccccc3)c3ccccc3)CC2)cc1 was read as KCNQ2 pot 6.52* and KCNQ2 block inactive.
Screening Cc1cccc(N2CCN(C(=O)C(Cc3ccccc3)NC(N)=O)CC2)c1C (stereo not drawn) returned KCNQ2 pot 0.13 and KCNQ2 block inactive.
Screening COc1ccc(/C=C/c2nc(-c3ccccc3O)n[nH]2)cc1OC returned KCNQ2 pot 10.2* and KCNQ2 block inactive.
CCSc1nc(C2CC2)cc(-c2cccs2)c1C#N was read as KCNQ2 block inactive.
O=C(Cn1c(=O)n(-c2ccc(F)cc2)c(=O)c2sccc21)NC1CCCCC1 was read as KCNQ2 pot 0.45 and KCNQ2 block inactive.
C=Cn1cc[n+](CC(=O)c2ccc(OC)cc2)c1 was read as KCNQ2 block inactive.
`COc1ccc(CC(=O)Nc2cccc(-c3nnc(-c4cccc(C)c4)o3)c2)cc1OC` gave KCNQ2 pot -7.02 and KCNQ2 block -7.02*.
For O=C(Cn1c(=O)n(Cc2ccco2)c(=O)c2c3c(sc21)CCCCC3)c1ccccc1 the results were KCNQ2 pot -5.73 and KCNQ2 block -5.73*.
For CNc1cc(CSc2ccc(Cl)cc2)nc(C)n1 the results were KCNQ2 pot 1.22 and KCNQ2 block inactive.
`O=c1c2ccccc2nc(-c2ccco2)n1Cc1ccccc1` gave KCNQ2 block inactive.
CCOC(=O)C1(CCc2ccccc2)CCN(Cc2ccc(C(=O)OC)cc2)CC1 was read as KCNQ2 pot -5.65 and KCNQ2 block -5.65*.
`CCCCCN(C(=O)CCC(=O)OC(C)C(=O)Nc1cccc(C#N)c1)c1c(N)n(CCCC)c(=O)[nH]c1=O` (stereo not drawn) gave KCNQ2 block inactive.
`CCOC(=O)Cc1csc(NC(=S)NC(=O)c2ccccc2)n1` gave KCNQ2 block inactive.
For O=C(Nc1ccc(Br)cc1)c1cccc(N2C(=O)C3CCCCC3C2=O)c1 (stereo not drawn) the results were KCNQ2 pot 3.08 and KCNQ2 block inactive.
`O=C(CSc1nnc(-c2ccc(Cl)cc2)n1Cc1ccco1)NCc1ccc2c(c1)OCO2` gave KCNQ2 pot -5.89 and KCNQ2 block -5.89*.
COc1cccc(-c2cc(C(=O)N3CCN(c4ncccn4)CC3)c3ccccc3n2)c1 was read as KCNQ2 block inactive.
`CCOC(=O)c1ccc2c(c1)nc(COc1ccc(OC)cc1)n2CC` gave KCNQ2 block inactive.
Screening CCN(CC)C(=O)/C(=C\c1ccc(Br)cc1)NC(=O)c1ccccc1OC returned KCNQ2 pot -7.25 and KCNQ2 block -7.25*.
`O=C(Nc1cccc([N+](=O)[O-])c1)c1ccc(N2CCCC2=O)cc1` gave KCNQ2 block inactive.
For CC1=C(/C=C/C(=O)O)C(C)(C)CCC1 the results were KCNQ2 pot 0.54 and KCNQ2 block inactive.
`Cc1onc(-c2ccccc2)c1C(=O)NC(=S)Nc1sc2c(c1C#N)CCC(C)C2` (stereo not drawn) gave KCNQ2 pot 10.3* and KCNQ2 block inactive.
For Cc1ccc(S(=O)(=O)NCCC(=O)Nc2ccc(C)cc2C(=O)c2ccccc2)cc1 the results were KCNQ2 pot 5.44* and KCNQ2 block inactive.
CCn1cc(/C=N/NC(=O)COc2cccc3cccnc23)c2ccccc21 was read as KCNQ2 pot 2.02 and KCNQ2 block inactive.
Screening CCOC(=O)/C(C#N)=C/c1cc2ccccc2nc1N1CCCCC1 returned KCNQ2 pot -6.46 and KCNQ2 block -6.46*.
COc1ccc(CC(=O)Nc2nc(C)cs2)cc1 was read as KCNQ2 block inactive.
`Cc1cc(C)c(C)c(S(=O)(=O)NCC(=O)O)c1C` gave KCNQ2 pot 0.38 and KCNQ2 block inactive.
`CCOc1ccc(OCC)c(S(=O)(=O)n2cnc(C)c2)c1` gave KCNQ2 block inactive.
CC1CCc2sc(C(=O)NC(C)C3CCCO3)cc2C1 (stereo not drawn) was read as KCNQ2 pot -6.08 and KCNQ2 block -6.08*.
For Cc1onc(-c2ccccc2Cl)c1C(=O)NCC(=O)O the results were KCNQ2 pot 0.01 and KCNQ2 block inactive.
Cc1ccc(-c2nc3c(c(=O)[nH]c(=O)n3CC(C)C)n2CC(C)C)cc1[N+](=O)[O-] was read as KCNQ2 block inactive.
For CCOC(=O)CN1C(=O)C(C)(C)Oc2ccc(C(=O)Nc3ccccc3OC)cc21 the results were KCNQ2 pot -6.47 and KCNQ2 block -6.47*.
For COc1ccc(C(=O)NCCc2nnc3ccc(SCC(=O)N4CCCCC4)nn23)cc1 the results were KCNQ2 pot 1.76 and KCNQ2 block inactive.
COc1ccc(C(=O)NNC(=O)OC(C)(C)C)cc1 was read as KCNQ2 block inactive.
For COc1cc(CNCc2ccccn2)ccc1OCc1ccc(Cl)cc1 the results were KCNQ2 pot 1.27 and KCNQ2 block inactive.
Cc1nn(-c2ccccc2)c2c1C(c1ccc(Cl)cc1)N(c1ccccc1)C(=O)N2 (stereo not drawn) was read as KCNQ2 pot -7.57 and KCNQ2 block -7.57*.
For COc1ccc(OC)c2[nH]c(=O)c(CCNC(=O)c3cccs3)cc12 the results were KCNQ2 pot 0.22 and KCNQ2 block inactive.
`Cc1cccc(Nc2ccc([N+](=O)[O-])cn2)c1` gave KCNQ2 pot 2.47 and KCNQ2 block inactive.
Screening O=C(CC(=O)c1ccccc1)Nc1ccccc1C(F)(F)F returned KCNQ2 block inactive.
Screening COc1cccc(CSc2nnc(-c3ccco3)n2C)c1 returned KCNQ2 pot 1.37 and KCNQ2 block inactive.
`CCN1C(=O)[C@@H]2Cc3c([nH]c4ccccc34)C(c3cc(OC)c(OC)c(OC)c3)N2C1=S` (stereo partly drawn) gave KCNQ2 block inactive.

High-throughput results as filed in PubChem.
